# PubChem BioAssay (Tox21)
# Values joined by “and” are separate entries in the source; they are usually repeats but may differ in a detail not shown here. Equal values may be shown once. Records with an inconclusive call do not appear. Entries that show only a call come without a potency. A structure can be active in one record and inactive in another. Active and inactive are the calls of the source. Calls follow the shape of the dose curve; as a rule, active = well fitted cell-killing curve with a large enough effect in the repeat runs; inconclusive = weak or mixed curves, or effect the other way; inactive = flat fitted curve, though single readings scatter.
# Assay: Human pregnane X receptor (PXR) small molecule agonists, qHTS cell viability counter screen (AID 1346977); also: nearly all actives have a fitted effect of over 50% in size
# Details: PXR-Luc HepG2 viability, CellTiter-Fluor, 24 h; series mostly up to 92.4 µM
# Description: U.S. Tox21 Program National Center for Advancing Translational Sciences [NCATS] NIH Chemical Genomics Center [NCGC] U.S. Environmental Protection Agency [EPA] National Institutes of Environmental Health Sciences [NIEHS] National Toxicology Program [NTP] U.S. Food and Drug Administration [FDA] Tox21 Assay Overview: The human pregnane X receptor (hPXR) regulates the expression of several drug metabolizing enzymes and induction of these proteins is a major mechanism for developing drug resistance in cancer. One such key enzyme catalyzing the drug metabolism is cytochrome P450 3A4 (CYP3A4). Changes in CYP3A4 expression affect drug metabolism, thereby reducing the therapeutic efficacy and altering toxicological response to a drug and which finally causes adverse drug interaction. To screen Tox21 libraries for compounds that activate hPXR-mediated CYP3A4 gene expression, PXR-Luc HepG2 cells were used. Also cytotoxicity of the compounds was tested in parallel by measuring the cell viability using CellTiter-Fluor assay system in the same wells.
# Tox21 Assay Protocol Summary: PXR-Luc HepG2 cells were dispensed at 2,000 per well in 5uL of assay medium containing 5% charcoal-stripped FBS into white solid bottom 1536-well plates (Corning Life Sciences, Corning, NY) using a Multidrop Combi (Thermo Scientific, Waltham, MA) dispenser. The assay plates were incubated at 37 C and 5% CO2 for 5hr, and then 23nL of compounds dissolved in DMSO and positive control were transferred using a Pintool station (Wako, San Diego, CA). The assay plates were incubated at 37C and 5% CO2 for 24hr. For cytotoxicity read, after 23hr incubation at 37C, 1uL CellTiter-Fluor reagent (Promega Corporation, Madison, WI) was added to each well of the assay plates using Flying Reagent Dispenser (FRD, Aurora Discovery, San Diego, CA). After 1hr incubation at 37C and 5% CO2, the fluorescence signal was quantified using a ViewLux plate reader (PerkinElmer, Shelton, CT).
# Potency is read from the fitted curve at half-maximal effect.
row,Structure (SMILES),Potency
1,CCC/C=C/C=O,inactive
2,Cc1ccc2c(c1)C(=O)OC2=O,inactive
3,C[C@]12CC[C@@H]3c4ccc(O)cc4CC[C@H]3[C@@H]1CC[C@@H]2O,inactive
4,C[C@]12C=CC(=O)C=C1CC[C@H]1[C@@H]3C[C@@H](O)[C@](O)(C(=O)CO)[C@@]3(C)C[C@H](O)[C@@]12F,inactive
5,CC(C)[N+](C)(CCOC(=O)C1c2ccccc2Oc2ccccc21)C(C)C,inactive
6,O=C(O)COCCN1CCN(C(c2ccccc2)c2ccc(Cl)cc2)CC1 (stereo not given),inactive
7,FC(F)(F)C(Cl)Br (stereo not given),inactive
8,OC[C@H]1O[C@@H]2O[C@H]3[C@H](O)[C@@H](O)[C@@H](O[C@H]4[C@H](O)[C@@H](O)[C@@H](O[C@H]5[C@H](O)[C@@H](O)[C@@H](O[C@H]6[C@H](O)[C@@H](O)[C@@H](O[C@H]7[C@H](O)[C@@H](O)[C@@H](O[C@H]1[C@H](O)[C@H]2O)O[C@@H]7CO)O[C@@H]6CO)O[C@@H]5CO)O[C@@H]4CO)O[C@@H]3CO,inactive
9,CC(=O)Oc1ccc(C(c2ccc(OC(C)=O)cc2)c2ccccn2)cc1,inactive
10,O=C(CCCN1CCC(O)(c2ccc(Cl)cc2)CC1)c1ccc(F)cc1,27.3 µM (active) and 23.7 µM (active)
11,CC(=O)O[C@]1(C(C)=O)CC[C@H]2[C@@H]3C=C(Cl)C4=CC(=O)CC[C@]4(C)[C@H]3CC[C@@]21C,inactive
12,NC[C@H](O)c1ccc(O)c(O)c1,inactive
13,Cc1ccc(S(=O)(=O)O)cc1C,inactive
14,CC1(C)O[C@@H]2C[C@H]3[C@@H]4C[C@H](F)C5=CC(=O)C=C[C@]5(C)[C@@]4(F)[C@@H](O)C[C@]3(C)[C@]2(C(=O)CO)O1,inactive
15,CNC[C@H](O)c1ccc(O)c(O)c1,inactive
16,CCC(=O)O[C@H]1[C@H](O[C@@H]2[C@@H](C)[C@H](O[C@H]3C[C@@](C)(OC)[C@@H](O)[C@H](C)O3)[C@@H](C)C(=O)O[C@H](CC)[C@@](C)(O)[C@H](O)[C@@H](C)C(=O)[C@H](C)C[C@@]2(C)O)O[C@H](C)C[C@@H]1N(C)C,36.1 µM (active) and inactive
17,Oc1c(Cl)ccc(Cl)c1Cl,inactive
18,CN(Cc1cnc2nc(N)nc(N)c2n1)c1ccc(C(=O)N[C@@H](CCC(=O)O)C(=O)O)cc1,inactive
19,CC/C(=C(/CC)c1ccc(O)cc1)c1ccc(O)cc1,inactive
20,CCCCCCCC/C=C\CCCCCCCC(=O)O,inactive

row,Structure (SMILES),Potency
1,CCCOCCO,inactive
2,O=C1OC2(c3ccccc31)c1cc(I)c(O)c(I)c1Oc1c2cc(I)c(O)c1I,7.78 µM (active) [middle of 4 runs]
3,Cc1ccc(C(C)(C)C)c(O)c1,inactive
4,COCCOCCOCCO,inactive
5,c1ccc2c(c1)ccc1ncccc12,inactive
6,CCCN1C=CN(C)C1,inactive
7,CC(C)(C)c1cccc(C(C)(C)C)c1O,inactive
8,O=C(O)CCCCCCCCCCCC(=O)O,inactive
9,Oc1ccc(C(c2ccc(O)cc2)C(Cl)(Cl)Cl)cc1,inactive
10,Nc1cc([N+](=O)[O-])ccc1C(=O)O,inactive
11,COc1cc([C@H]2Oc3cc([C@H]4Oc5cc(O)cc(O)c5C(=O)[C@@H]4O)ccc3O[C@@H]2CO)ccc1O,inactive
12,C=CC(C)(O)CCC=C(C)C (stereo not given),inactive
13,COc1ccc2nc(N)sc2c1,inactive
14,CC(C)(Oc1ccc(Cl)cc1)C(=O)O,inactive
15,Nc1ccc(O)c(N)c1,44.7 µM (active)
16,OCCNCCO,inactive
17,NCCS(=O)(=O)O,inactive
18,CC/C=C\C/C=C\C/C=C\CCCCCCCC(=O)O,inactive
19,CC1=CC(C)(C)Nc2ccccc21,inactive
20,Cc1cccc(Nc2ccccc2C(=O)O)c1C,inactive
